Compounds with a hit are over-represented: about 21% of the library has one in this group of screens.
Pf growth 96h – P. falciparum growth inhibition at 96 hours; P. falciparum luciferase reporter growth, 96 h; Potency, µM (series often up to 28.7 µM), most hits filed as inhibitors; 6.9% of 320,000 active; AID 504834
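Compounds incubated with erythrocytes infected by luciferase-expressing P. falciparum (2% hematocrit, 0.05% parasitemia final) for 96 hours, 37 C in 5% CO2. Growth inhibition scored as decreased luciferase luminescence.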
Cycloheximide cs – counter-screen for Shiga toxin inhibitors: cycloheximide protein synthesis inhibition; cell reporter, cycloheximide protein synthesis inhibition counterscreen; max response, %; 12% of 300,000 active; in the data active = max response mostly above about 13%, no sharp cut-off; inactive = mostly below about 14%; note: read at 38.3 µM for the half of the compounds with a filed dose
Shiga toxin inh – inhibitors of Shiga toxin in Vero cells; Vero cells, Shiga toxin protein synthesis inhibition reporter; inhibition, % at 38.7 µM; 9.2% of 290,000 active; in the data active = inhibition mostly above about 28%, no sharp cut-off; inactive = mostly below about 43%
Pf growth 48h – P. falciparum growth inhibition at 48 hours (one generation). P. falciparum luciferase growth in erythrocytes, 48 h. Potency, µM (doses to about 28.7 µM), actives largely listed as inhibitors. 5.9% of 310,000 active. AID 504832
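Luciferase-expressing P. falciparum in infected erythrocytes (2% hematocrit, 0.1% parasitemia final) in RPMI 1640/0.5% Albumax were exposed to compound for 48 hours at 37 C, 5% CO2; growth read as luminescence.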
Of the large screens only hits and unclear results are named; the others gave an inactive call. Unless noted, calls come from the whole dose curve; as a rule, active = well fitted inhibition curve with a large enough effect; inconclusive = small, poorly fitted or top-dose-only effect, or another doubt; inactive = no such curve, though single readings can be large or run the other way.

CC1CC(O)CC(C)(C)C1 (stereo not drawn)	none (no result: Cycloheximide cs, Shiga toxin inh)
COc1cccc(CNC(=O)CCC2CCCN(C(=O)c3csc(C(C)C)n3)C2)c1 (stereo not drawn)	Pf growth 96h 13.1µM
CCOC(=O)c1cc2c(=O)n3cccc(C)c3nc2n(Cc2ccco2)c1=NC(=O)c1ccccc1	Pf growth 96h 12µM, Pf growth 48h inconclusive
O=C(NCCc1ccccc1)c1ccc(NC(=O)c2cccnc2)cc1	Cycloheximide cs 23.4, Shiga toxin inh 37.2
COCCCN(C(=S)NC(=O)C12CC3CC(CC(C3)C1)C2)c1c(N)n(Cc2ccccc2)c(=O)[nH]c1=O	Pf growth 96h inconclusive, Pf growth 48h inconclusive
CCOC(=O)N1CCN(C(=O)CSCc2ccc(Cl)cc2)CC1	none
CC1CCCCN1C(=S)NC(=O)c1cccs1 (stereo not drawn)	Pf growth 96h inconclusive
C/C(=N\NC(=O)c1c([N+](=O)[O-])c(C)nn1C)c1ccc(NC(=O)c2ccc(C)o2)cc1	Cycloheximide cs 24.7, Shiga toxin inh 51.1
N#C/C(=C/c1ccc(N2CCCCC2)cc1)c1cccc(F)c1	Cycloheximide cs 36.4
CCOc1ccc(NC(=O)c2ccc3c(c2)N(Cc2ccc(F)cc2)C(=O)CS3=O)cc1 (stereo not drawn)	Pf growth 96h inconclusive, Pf growth 48h 10.4µM
Cc1cccc(C(=O)OCC(=O)c2ccc3c(c2)OCO3)c1O	Cycloheximide cs 71, Shiga toxin inh 78
Cc1ccsc1/C=N/NS(=O)(=O)c1ccc([N+](=O)[O-])cc1	Cycloheximide cs 48
CC1=NN(c2ccccc2)C(=O)/C1=C/C=C/c1ccc(N(C)C)cc1	Pf growth 96h inconclusive, Pf growth 48h inconclusive
S=C(Nc1cccc(Cl)c1Cl)Nn1cnnc1	Pf growth 96h 2.3µM
CN(CC(=O)Nc1c(Cl)cccc1Cl)C(=O)C1=COCCO1	none (no result: Cycloheximide cs, Shiga toxin inh)
c1ccc2c(c1)OCCOCCOCCOCCOCCOc1ccccc1OCCOCCOCCO2	Pf growth 96h 7.4µM, Pf growth 48h inconclusive
C=CCn1c(COc2ccccc2F)nnc1SCC(=O)Nc1cc2oc3ccccc3c2cc1OC	none
COc1ccc(C(=O)N2CCN(c3ncccn3)CC2)cc1[N+](=O)[O-]	Pf growth 96h inconclusive
COC(=O)c1ccc(COC(=O)CNC(=O)c2ccco2)cc1	none (no result: Pf growth 96h)
CN(C)c1ccc(-c2ccccc2)nn1	Cycloheximide cs 32, Shiga toxin inh 94 (no result: Pf growth 48h)
O=C(NCCCl)Nc1cccc(Br)c1	none
Fc1ccc(CSc2nnc(-c3ccco3)o2)cc1	Cycloheximide cs 46, Shiga toxin inh 59
COc1ccc(Cl)cc1NC(=O)C/C(C)=N/NC(=O)c1ccc(O)cc1	Pf growth 96h inconclusive, Cycloheximide cs 31, Shiga toxin inh 68
Cc1sc2c(c1C)C(=O)/C(=C\Nc1ccncc1)S(=O)(=O)N2C	none
COc1ccccc1CNC(=O)Nc1cccs1	Cycloheximide cs 19
Cc1nn(CC(=O)NCc2cccs2)c(=O)c2nn(-c3ccccc3)c(C)c12	none
C=CCOc1ccc(C(=O)Nc2ccccc2C(=O)NCc2cccnc2)cc1	Pf growth 48h 12µM
Cc1ccccc1NC(=S)Nn1cnnc1	none
CC(C)Oc1cccc(C(=O)Nc2ncn[nH]2)c1	Pf growth 96h inconclusive
Cc1cccc(CCNC(=O)CCS(=O)(=O)c2cc3c(cc2C)NC(=O)CO3)c1	Pf growth 96h inconclusive
NC(=O)c1c(NC(=O)c2cccnc2Cl)sc2c1CCCC2	none
CCN(CC)C(=O)CN1C(=O)C2(OCC(C)(C)CO2)c2ccccc21	none (no result: Cycloheximide cs, Shiga toxin inh)
CCn1ccnc1CN(C)C(=O)c1cc(COc2ccc(OC)c3ccccc23)on1	Cycloheximide cs 8.3, Pf growth 48h inconclusive
Cc1ccc(NC(=O)C2CC(=O)N(Cc3ccco3)C2)cc1 (stereo not drawn)	none
CC(=O)Nc1ccc(SC[C@H](c2ccccc2)N2CCN(CCc3ccccc3)CCC2=O)cc1	Pf growth 96h 7.4µM, Pf growth 48h 13µM
Cn1cc(C(=O)N/N=C/C(Br)=C\c2ccccc2)ccc1=O	Pf growth 96h inconclusive, Pf growth 48h inconclusive
CN(Cc1cnccn1)Cc1ccccc1OCC(O)CN1CCc2ccccc2C1 (stereo not drawn)	Pf growth 48h 12µM
C=CCNC(=S)N1CCN(c2ccc([N+](=O)[O-])cc2)CC1	Pf growth 96h inconclusive, Pf growth 48h 1.7µM
C#CCOc1coc(COC(=O)c2ccccc2)cc1=O	Cycloheximide cs 23
COC(=O)C(c1ccccc1)C1CCCCN1 (stereo not drawn)	Pf growth 96h inconclusive (no result: Cycloheximide cs, Shiga toxin inh)
Cc1ccc(S(=O)(=O)N2CCOCC2)cc1NC(=O)CSc1nnnn1C	none
COc1ccccc1N(C(=O)c1ccncc1)c1nc(-c2ccc([N+](=O)[O-])cc2)cs1	Pf growth 96h inconclusive, Pf growth 48h 9.28µM
CCOC(=O)C1=C(C)N=c2s/c(=C\c3ccc(OCC(=O)O)c(OC)c3)c(=O)n2C1c1ccc(OC)cc1 (stereo not drawn)	Pf growth 96h inconclusive, Pf growth 48h inconclusive
O=C(NCc1ccccc1Cl)c1ccc(Nc2nc3ccccc3n3nnnc23)cc1	none (no result: Pf growth 96h, Pf growth 48h)
Cc1ccc(Oc2ccc(-c3nc(N)nc(N)n3)cc2)cc1C	none (no result: Pf growth 48h)
CCOCC(=O)N1CCN(c2ccc([N+](=O)[O-])cc2)CC1	none
O=[N+]([O-])c1ccc(N2CCN(C(=S)NCc3ccc(Cl)cc3)CC2)cc1	Pf growth 48h inconclusive
O=C(NCCO)C(=O)NCC1OCCCN1S(=O)(=O)c1ccc2c(c1)OCCO2 (stereo not drawn)	none
COc1ccccc1C(=O)CC(=O)c1ccccc1	Pf growth 96h inconclusive, Cycloheximide cs 67.6, Shiga toxin inh 85.4
CCc1ccc(C2c3[nH]c4ccccc4c3CCN2C(=O)c2ccc(=O)n(C)n2)cc1 (stereo not drawn)	Pf growth 96h inconclusive, Pf growth 48h 8.3µM
COc1ccccc1C(c1nnnn1CCc1ccccc1)N1CCN(c2ccccc2)CC1 (stereo not drawn)	Pf growth 96h inconclusive
COc1ccc2c(c1)Cc1sc(NC(C)=O)nc1-2	Cycloheximide cs 39.8, Shiga toxin inh 71.7
O=C1NC(=O)N(c2ccc(F)cc2)C(=O)/C1=C/c1ccsc1	none
O=C(NNc1nc(Nc2ccccc2)nc(N2CCOCC2)n1)Nc1ccc(Cl)cc1	Pf growth 48h 10.4µM
COc1ccccc1CN1CCNC(=O)C1CC(=O)NC1CCCCCC1 (stereo not drawn)	Pf growth 48h inconclusive
O=c1ccc(N=Nc2ccccc2)ccc1O	Pf growth 96h 13µM, Cycloheximide cs 23, Pf growth 48h 10µM
O=C(c1ccco1)N1CCc2ccccc21	Cycloheximide cs 34.7, Shiga toxin inh 66.3
N[C@H]1C[C@H]1c1ccccc1	none (no result: Cycloheximide cs, Shiga toxin inh)
COc1ccc(CNC(=O)Cc2cccs2)cc1OC	Cycloheximide cs 28

Screening data as filed in PubChem.
